Assay results: PubChem BioAssay AID624305 (National Center for Advancing Translational Sciences (NCATS), 2012)
Records with an inconclusive call do not appear. Unmarked numbers belong to inactive results. Calls of active or inactive are those of the source. Calls come from the whole dose curve; as a rule, active = well fitted activation curve with a large enough effect; inconclusive = small, poorly fitted or top-dose-only effect; inactive = no such curve, though single readings can be large or run the other way.

test: qHTS assay for re-activators of p53 using a Luc reporter: Hit Validation; conditions: p53-responsive luciferase reporter cells, luminescence, H1299 line expressing heat-sensitive Ala138Val p53; series mostly up to 46.1 µM; activation: at the top concentration; note: nearly all actives have a fitted effect of over 75% in size; for activation: 0% is about no effect
Method in brief: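 H1299 (p53-null) cells stably carrying p53-A138V and a BP100-luciferase reporter, 1000 cells/well, treated 24 h at 37 deg C. Compounds at several concentrations, 1:5 dilution; nocodazole control; luminescence read after 10 min with detection reagent.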
Potency is the fitted concentration of half-maximal effect.

Row | SMILES | Potency | activation
1 | Cc1csc(NC(=O)/C=C/c2ccco2)n1 | 10300 nM (active) | –
2 | Cc1ccc(OCCCNCCO)c(Br)c1 | – | 39.1%
3 | CC(=O)Oc1ccc(Cl)cc1/C=C/c1ccc2ccccc2n1 | 4610 nM (active) | –
4 | S=C(Nc1ccccc1)Nc1nc2ccccc2n1CCOc1ccc(Br)cc1 | – | -11.5%
5 | O=C(Nc1nnc(-c2cccs2)o1)c1cccc(C(F)(F)F)c1 | – | -4.17%
6 | COc1ccccc1NC(CC(=O)c1ccccc1)C(=O)OCC(=O)c1ccc(F)cc1 (stereo not drawn) | 231 nM (active) | –
7 | Cc1ccsc1/C=N/Nc1nc2ccccc2[nH]1 | 1300 nM (active) | –
8 | COCCn1c(C)cc(C(=O)CSc2nc3ccccc3s2)c1C | – | 130% [at 9.22 µM]
9 | Clc1ccc(OCc2nc(-c3ccccn3)no2)c(Br)c1 | 1030 nM (active) | –
10 | C/C(=N\NC(=S)NC(C)C)c1ccc(Cl)s1 | – | 14.1%
11 | O=C(/C=C/c1ccco1)Nc1ccccn1 | 2310 nM (active) | –
12 | OC1(C2(O)CC(c3ccccc3)ON2)CCCCC1 (stereo not drawn) | – | -85.4%
13 | COc1ccc(N2CCN(C(=O)COC(=O)c3ccc(OC(F)F)cc3)CC2)cc1 | – | -10.9%
14 | Cc1cc(C(=O)NC2CCCCC2)c(C)n1-c1ccc(F)cc1 | 8200 nM (active) | –
15 | COc1cc(N/N=C/c2ccccc2O)ncn1 | 25900 nM (active) | –
16 | Cc1occc1C(=O)NNC(=S)Nc1ccccc1C(F)(F)F | 13000 nM (active) | –
17 | c1ccc(Oc2cc(-n3cncn3)ncn2)cc1 | – | 30.2%
18 | CCOP(=O)(OCC)C(NC(=O)Nc1ccccc1)C(N)=O (stereo not drawn) | – | -4.69%
19 | O=C(Cn1cc2c(n1)CCCCC2)NC1CCCCCC1 | – | 69.8%

Row | SMILES | Potency | activation
20 | COc1ccnc(CSC(N)=Nc2ccccc2OC)c1 | – | 18.8%
21 | CCCCCCC[C@@H](C/C=C/CCC(=O)N(C)C/C(=C/Cl)C/C(=C\C(=O)N1CC(OC)=CC1=O)OC)OC | 5800 nM (active) | –
22 | COc1ccc2nc(SCc3ccccc3)nc(C)c2c1 | 1460 nM (active) | –
23 | Cc1ccc2cc(C#N)c(NCc3ccco3)nc2c1 | – | -78.1%
24 | CCSc1nnc(SCC(=O)NC2CCCCC2)s1 | – | -8.33%
25 | Cn1ncc([N+](=O)[O-])c1C(=O)Nc1ccc(C2CCCCC2)cc1 | – | 24%
26 | c1ccc2sc(-c3ccc4c(c3)OCO4)nc2c1 | 2310 nM (active) | –
27 | CC(C)(C)c1ccc(NC(=O)COC(=O)c2ccc(NS(=O)(=O)c3ccc(F)c(F)c3)cc2)cc1 | – | -88%
28 | C/C(=N\NC(=O)c1ccccc1)c1ccc(NC(=O)c2cccs2)cc1 | – | -2.6%
29 | CC(C)(C)OC(=O)N1CCC(C(=O)Nc2ccc3c(c2)CCC3)CC1 | 23100 nM (active) | –
30 | COc1ccc(NC(=O)CN(C)CC(=O)Nc2ccccc2SC)cc1 | – | -11.5%
31 | COc1ccccc1-c1c(C)nn2c(C)c(C(C)=O)cnc12 | – | -1.56%
32 | O=C1NCCCc2c1oc1ccc(O)cc21 | – | 41% [at 9.22 µM]
33 | Cc1csc(NC(=O)CSc2nnc(-c3cccs3)n2C)n1 | – | 10.9%
34 | CCOc1ccc2cc(C#N)c(SCC(=O)OC)nc2c1 | 2910 nM (active) | –
35 | O=S(=O)(N/N=C/c1ccccc1OCc1ccc(Cl)cc1)c1ccccc1 | – | -58.3%
36 | COC(=O)c1nn(-c2ccc(-c3ccccc3)cc2)cc1O | 92 nM (active) | –
37 | CCOc1ccc(/C=N/NC(=O)CN2CCSCC2)cc1 | – | -1.56%
38 | Cc1ccc(CSc2nc3ccncc3[nH]2)cc1 | – | -42.2%
